Measured values as given in the supplement of paper PMC6555819.

Key:
Assay in all cases: PBM binding z-score (relative to random genomic background probes); higher = stronger binding; sequences stand for … in GC…GCGATTGACAGCGTAGAATGAAGG
[1] = test system: PPARg:RXRa DBDmut IVT, anti-RXR (DBD mutation: RXRa K156A/R161A, NR concentration 270 nM, RXRa partner concentration 90 nM)
Procedure, shortened: (§1)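 Binding z-scores take random background probes as their reference. They come from custom Agilent 4×180K protein-binding microarrays incubated 1 h with ligand-free nuclear receptor dimers, with antibodies against each partner (one per run) detecting binding. Scanned fluorescence was regression-normalized.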

[2] = test system: PPARg:RXRa IVT, anti-PPARg (NR concentration 270 nM, RXRa partner concentration 90 nM)
Procedure, shortened: as §1

[3] = test system: PPARg DBDmut:RXRa IVT, anti-PPARg (DBD mutation: PPARg1 K132A/R137A, NR concentration 270 nM, RXRa partner concentration 90 nM)
Procedure, shortened: as §1

[4] = test system: PPARg DBDmut IVT, anti-PPARg (DBD mutation: PPARg1 K132A/R137A, NR concentration 270 nM)
Procedure, shortened: as §1

[5] = test system: PPARg homodimer (NR concentration 180 nM)
Procedure, shortened: as §1

[6] = test system: PXR:RXRa (NR concentration 270 nM, RXRa partner concentration 90 nM)
Procedure, shortened: as §1

[7] = test system: PXR homodimer (NR concentration 270 nM)
Procedure, shortened: as §1

[8] = test system: RARa:RXR (NR concentration 270 nM, RXRa partner concentration 90 nM)
Procedure, shortened: as §1

[9] = test system: RARa homodimer (NR concentration 270 nM)
Procedure, shortened: as §1

[10] = test system: RARb:RXRa (NR concentration 270 nM, RXRa partner concentration 90 nM)
Procedure, shortened: as §1

| Sequence | PBM binding z-score [1] | PBM binding z-score [2] | PBM binding z-score [3] | PBM binding z-score [4] | PBM binding z-score [5] | PBM binding z-score [6] | PBM binding z-score [7] | PBM binding z-score [8] | PBM binding z-score [9] | PBM binding z-score [10] |
| --- | --- | --- | --- | --- | --- | --- | --- | --- | --- | --- |
| CCGACTGGGGCAAAGGTTACCATTCTCAGTACGA | 4.87 | 5.9 | 0.712 | 0.351 | 3.82 | 2.41 | -0.502 | 3.87 | -0.539 | 2.39 |
| GCTAGTTGGTCAGTAAAAGGTCACACAACGGTCG | 0.826 | 2.77 | 0.539 | 0.321 | 3.81 | 5.2 | 1.19 | 6.17 | 2.05 | 4.43 |
| CCTACTGGGCCATTCAGAAGTCATTGATCATATG | 4.43 | 3.36 | -0.17 | -0.487 | 0.0197 | -0.557 | -0.689 | -0.413 | 0.126 | 0.115 |
| TGTCACAGTTCAAAGGTAACGTAAGTATCCACAC | 0.227 | 2.78 | 1.49 | 1.01 | 0.48 | 3.67 | 0.969 | 4.07 | -0.272 | 2.88 |
| CAAACTAGGGCAAGAGGTCAAAGTCCGCTTCCCG | 6.91 | 7.47 | 1.69 | 0.0985 | 3 | 5.35 | 1.49 | 5.98 | 1.61 | 4.51 |
| TTACCAAGGTGAGCTGAGGTCATTGATCCAACTC | 1.49 | 2.8 | -0.00582 | -0.0839 | 1.23 | 6.15 | 3.42 | 4.75 | 0.362 | 3.44 |
| GCTTACGGGTCAAAGGTTATAGCGTGAATAGAAT | 4.36 | 6.22 | 1.03 | 1.18 | 2.67 | 5.96 | 0.264 | 7.96 | 0.595 | 4.33 |
| CGCGAAAGGTCGGTTGAGGTGAGTATACGGATAA | 0.0113 | 0.699 | 0.0036 | -0.174 | 0.986 | 3.35 | -0.075 | 3.62 | 0.138 | 3.08 |
| CGAACTAGGTCAAGGACAATGAATCTCCGCACGC | 8.3 | 8.44 | 2.51 | 1.02 | 2.03 | 1.31 | 0.478 | 1.99 | -0.186 | 3.99 |
| CCTAGCTGGTCAGGAGGTCACACACCGGATATGA | 0.695 | 2.85 | 0.353 | 0.266 | 3.15 | 4.2 | 0.691 | 4.65 | 0.568 | 3.67 |
| CTCGAAAGGTCGATTGAGGTGAGTATACGGATAA | 0.741 | 1.76 | -0.148 | 0.11 | 0.805 | 4.35 | 0.0799 | 3.05 | 0.109 | 3.67 |
| TCTGCTAGGTCAACGATGGTCGGCTAATCTGCTA | 4.31 | 4.05 | 0.027 | -0.0502 | 0.168 | 1.22 | -0.84 | 2.02 | -1.21 | 3.97 |
| ATACCAAGGTGATCGCGAGGTCGTTGATACTAAC | 0.441 | 1.35 | 0.0109 | 0.101 | 0.588 | 3.17 | 1.13 | 1.84 | -0.462 | 1.24 |
| GAATATAGGTAATACAAGGTGAAAGTCCGATTGT | 6.67 | 6.08 | 2.27 | 1.21 | 1.32 | 0.776 | 0.722 | 1.33 | 1.55 | 0.909 |
| CAGCCTAGGTCAGGTCCAGTATAGGAGGAACGTT | 1.02 | 0.846 | -0.384 | -1.31 | 0.577 | 0.126 | -0.567 | 0.528 | -0.0442 | 3 |
| CCTCGGTGGACAGAAGGTCAGAGCTGTCCGCTTT | -0.193 | 0.138 | -2.04 | -1.69 | 1.8 | 1.32 | -0.447 | 1.66 | -0.0873 | 2.56 |
| AGTCAAAGTTCATCTAGGTAACGTGAGATATGCT | 1.17 | 3.86 | 1.73 | 0.803 | 2.99 | 5.36 | 7.67 | 3.82 | 1.48 | 4.96 |
| TAGCCTAGGTCATGGGCCAATATACCACGCGAAC | 1.34 | 3.16 | 0.749 | -0.176 | 1.44 | 1.86 | -0.28 | 2.92 | 0.353 | 3.77 |
| GTACCAAGGTGAAAAGGTCGTTGATGAGTAGGCG | 1.77 | 2.85 | 0.246 | -0.0504 | 2.35 | 2.73 | 0.862 | 3.71 | 0.82 | 3.35 |
| GGAACGAGGGCAAGTTGAGAGCAGAGTTTGATGG | 3.69 | 2.7 | 0.19 | -0.541 | 0.391 | 0.927 | 0.275 | 0.482 | -0.172 | 2.74 |
| TAGCCTAGGTCATTAAGGGGCCAGTATAGAAAGC | 1.56 | 2.58 | 0.422 | 0.198 | 0.937 | 1.36 | -0.202 | 2.18 | 0.00876 | 3.64 |
| CCTACTAGGTCAATGGTCAGCTAAAGCAGCTCGC | 7.63 | 7.77 | 2.1 | 1.05 | 2.62 | 1.26 | 0.377 | 1.95 | 0.521 | 3.89 |
| GCATATAGGTAATACAACGTGAAAGTCCGATTGT | 4.04 | 2.2 | 0.468 | 0.495 | -0.277 | -0.414 | -0.12 | -0.549 | 0.219 | -0.451 |
| TCATATAGGTAAACAGCTGAAAGTCCGTAAGTTA | 3.93 | 2.25 | 1.07 | 0.733 | 0.646 | 0.928 | 0.555 | 1.19 | 0.977 | 0.471 |
